Source: PubChem BioAssay (NCI)
About 79,000 compounds went through this panel and 15% of them were active in at least one assay; those are over-represented in the sample as a whole. Unmarked numbers belong to inactive results. Activity calls are given as the source filed them. Cut-off read from the data, not from the text of the source: active = growth inhibition above about 70%; inactive = the rest.

Assay: NCI Yeast Anticancer Drug Screen. Data for the CLN2oe strain (AID 163);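 note: 0% = growth of vehicle-only control cultures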
Settings: S. cerevisiae CLN2oe strain, hits give high values
Procedure: Growth inhibition of yeast strains with defined genetic alterations is measured as a screen for potential anti-cancer activity. Selected strains with alterations in DNA damage repair or cell cycle control were exposed to compounds and growth inhibition was measured relative to vehicle treated controls. The strain used in this assay is CLN2oe

In the case of `C/C(=N\OCC(O)CNCCSCc1ccccc1)c1ccccc1Cl` (stereo not given), the growth inhibition (at 1.2 µM) is reported as -3%, the growth inhibition (at 3.7 µM) is reported as 12% and the growth inhibition (at 11.0 µM) is reported as 30%. For the same molecule, the growth inhibition (at 33.0 µM) was 47% and the growth inhibition (at 100.0 µM) was 75% (active).

For `O=C1CCC(Cc2ccccc2)CN1` (stereo not given), the growth inhibition (at 1.2 µM) was -8%, the growth inhibition (at 3.7 µM) was -5% and the growth inhibition (at 11.0 µM) was 3%. The growth inhibition (at 33.0 µM) was -4% and the growth inhibition (at 100.0 µM) was -6%.

`O=C1C[C@H]2[C@H](c3ccc(Br)cc3)[C@H]3C(=O)c4ccccc4NC(=O)[C@@H]3[C@@]2(O)c2ccccc2N1` showed a growth inhibition (at 1.2 µM) of 9%, a growth inhibition (at 3.7 µM) of 16% and a growth inhibition (at 11.0 µM) of 16%. It also gave a growth inhibition (at 33.0 µM) of 38% and a growth inhibition (at 100.0 µM) of 38%.

`CCOP(=O)(OCC)/C(C#N)=C\c1cccc2ccccc12` gave a growth inhibition (at 1.2 µM) of 13%, a growth inhibition (at 3.7 µM) of 2% and a growth inhibition (at 11.0 µM) of -7%. For the same molecule, the growth inhibition (at 33.0 µM) was 59% and the growth inhibition (at 100.0 µM) was 98% (active).

With `COc1cc2c(cc1O)[C@H](C)C(c1ccccc1OC)O2` (stereo not given in full) the growth inhibition (at 1.2 µM) was 14%, the growth inhibition (at 3.7 µM) was 9% and the growth inhibition (at 11.0 µM) was 5%. The growth inhibition (at 33.0 µM) was 18% and the growth inhibition (at 100.0 µM) was 97% (active).

Molecule `O=C1C(=O)N(c2ccccc2)[C@@]2(c3ccccc3)C(=Nc3ccccc3)OC(c3ccccc3)=C12` has a growth inhibition (at 1.2 µM) of 2%, a growth inhibition (at 3.7 µM) of 0% and a growth inhibition (at 11.0 µM) of 1%. The growth inhibition (at 33.0 µM) was 9% and the growth inhibition (at 100.0 µM) was 47%.

With `CNCC(C)CNC` the growth inhibition (at 1.2 µM) was 15%, the growth inhibition (at 3.7 µM) was 6% and the growth inhibition (at 11.0 µM) was -1%. The growth inhibition (at 33.0 µM) was -7% and the growth inhibition (at 100.0 µM) was -12%.

Molecule `CCOP(=O)(OCC)/C(C#N)=C/c1cccc(Oc2ccccc2)c1` has a growth inhibition (at 1.2 µM) of -12%, a growth inhibition (at 3.7 µM) of -23% and a growth inhibition (at 11.0 µM) of 42%. For the same molecule, the growth inhibition (at 33.0 µM) was 97% (active) and the growth inhibition (at 100.0 µM) was 97% (active).
